An excerpt weighted towards active compounds, which were near 1.6% of everything screened.
m5-HT2A agonist: agonists of mouse serotonin 5-HT2A receptor (HTR2A); activation, % at 7.6 µM; AID 624169; CHO-K1 mHTR2A beta-arrestin complementation, luminescence; percent of 30 µM serotonin response; P35363; hit rate 0.66% among 360,000;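 active = activation above a run cutoff, the mean activation of all tested compounds plus 3 SD, cut at about 14% in these data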;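 note: 0% = plate median of compound wells and 100% = 30 µM serotonin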
Target sequence (P35363 whole entry, looked up): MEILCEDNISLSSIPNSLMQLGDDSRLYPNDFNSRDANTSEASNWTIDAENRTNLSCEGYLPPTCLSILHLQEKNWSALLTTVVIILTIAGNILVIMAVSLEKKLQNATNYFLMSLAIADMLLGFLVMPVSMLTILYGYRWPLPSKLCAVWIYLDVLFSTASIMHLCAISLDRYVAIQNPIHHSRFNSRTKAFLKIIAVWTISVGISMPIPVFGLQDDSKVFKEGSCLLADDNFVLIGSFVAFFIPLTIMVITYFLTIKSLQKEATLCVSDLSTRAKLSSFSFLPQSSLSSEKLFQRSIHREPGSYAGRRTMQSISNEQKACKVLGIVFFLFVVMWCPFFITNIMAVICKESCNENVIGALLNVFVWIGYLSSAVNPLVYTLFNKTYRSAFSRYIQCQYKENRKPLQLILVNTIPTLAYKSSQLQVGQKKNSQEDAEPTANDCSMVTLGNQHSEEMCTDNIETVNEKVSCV
MOR-DOR ag: agonists of human mu-delta opioid receptor heterodimerization; P35372+P41143; cells, OPRM1-OPRD1 heterodimerization, luminescence; activation, % at 9.3 µM; hit rate 0.3% among 340,000; AID 504326;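 note: 0% = vehicle-treated cells and 100% = reference agonist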
HTR5A inv ag: HTR5A inverse agonism, opioid heterodimer counter-screen. P47898. hit rate 0.083% among 340,000. HTR5A cell line, luminescence. AID 504634. inhibition, % at 9.3 µM; in the data active = inhibition mostly above about 23%, no sharp cut-off; inactive = mostly below about 18%;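 note: 0% = cells with DMSO and 100% = no-cell wells with DMSO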
MOR-DOR inv ag: inverse agonists of human mu-delta opioid receptor heterodimerization. inhibition, % at 9.3 µM. hit rate 0.21% among 340,000. P35372+P41143. AID 504357. cell-based MOR-DOR heterodimer luminescence, inverse agonism; in the data active = inhibition above about 22%, passing the limit was not always enough;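 note: 0% = cells with DMSO and 100% = wells without cells with DMSO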
HTR5A ag: counter-screen for OPRM1-OPRD1 agonists: human HTR5A agonism; AID 504692; hit rate 0.61% among 340,000; activation, % at 9.3 µM; HTR5A agonist assay, luminescence, cell-based; in the data active = activation mostly above about 9.5%, no sharp cut-off; inactive = mostly below about 7.6%;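 note: 0% = cells with vehicle only and 100% = reference agonist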
MOR-DOR ag conf: confirmation of human OPRM1-OPRD1 heterodimerization agonists. activation, % at 9.3 µM. cells, MOR-DOR heterodimerization, luminescence complementation. hit rate 45% among 830. shares compounds with MOR-DOR ag. AID 504904;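 note: 0% = vehicle-treated cells and 100% = reference agonist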
HTR5A ag counter: counter-screen for OPRM1-OPRD1 agonists: human HTR5A agonism | shares compounds with MOR-DOR ag | HTR5A agonist counterscreen, cell luminescence | activation, % at 9.3 µM | hit rate 8% among 830; in the data active = activation above about 17%;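 note: 0% = vehicle-treated cells and 100% = reference agonist response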
MOR-DOR inv conf: confirmation of human OPRM1-OPRD1 heterodimerization inverse agonists | AID 504900 | shares compounds with MOR-DOR inv ag | cells expressing OPRM1/OPRD1 heterodimer, luminescence | hit rate 20% among 580 | inhibition, % at 9.3 µM; in the data active = inhibition above about 32%;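 note: 0% = cells with DMSO and 100% = wells lacking cells with DMSO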
HTR5A inv ctr2: HTR5A inverse agonism, opioid heterodimer counter-screen | shares compounds with MOR-DOR inv ag | AID 504914 | HTR5A-expressing cells, luminescence | 580 tested, under 10 active | inhibition, % at 9.3 µM; call rule not given here;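 note: 0% = cells with DMSO and 100% = no-cell wells with DMSO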
MOR ag counter: counter-screen for mouse HTR2A agonists: human mu opioid receptor agonists; shares compounds with m5-HT2A agonist; U2OS OPRM1 beta-arrestin PathHunter, luminescence; DMSO 0%, DAMGO 9.3 µM 100%; activation, % at 9.3 µM; hit rate 5.3% among 2,300;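 active = mean activation above the mean of DMSO-only wells plus 3 SD, cut at about 0.5% in these data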
HTR2A ag conf: mouse HTR2A agonism confirmed. shares compounds with m5-HT2A agonist. CHO-K1 PathHunter beta-arrestin recruitment, luminescence; DMSO 0%, 30 µM serotonin 100%. activation, % at 7.6 µM. hit rate 19% among 2,300. AID 624381;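 active = mean activation across triplicates above the hit threshold derived in the original primary screen, cut at about 15% in these data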
Starred values were filed as active, the others as inactive. Cut-off read from the data, not from the text of the source, unless noted: active = activation above about 18%; inactive = the rest.

`O=P(N1CC1)(N1CC1)N1CCc2ccccc21` gave m5-HT2A agonist 1, MOR-DOR ag -5, HTR5A inv ag -5, MOR-DOR inv ag 24 and HTR5A ag 1.
For COC(=O)C1=C(c2ccc(S(C)(=O)=O)cc2)C[C@@H]2CC[C@H]1N2C(=O)NCc1cccc2ccccc12 the results were m5-HT2A agonist 2, MOR-DOR ag -2, HTR5A inv ag -21, MOR-DOR inv ag 10 and HTR5A ag 8.
For OC(CNCCc1c[nH]c2ccccc12)C(F)(F)F (configuration not stated) the results were m5-HT2A agonist -3, MOR-DOR ag -4, HTR5A inv ag 4, MOR-DOR inv ag 18 and HTR5A ag -1.
Screening NC(=O)CN1C2CCC1CC(NC(=O)C1CC1)C2 (configuration not stated) returned m5-HT2A agonist 4, MOR-DOR ag 0, HTR5A inv ag 20, MOR-DOR inv ag 0 and HTR5A ag -8.
For CC(C)(C)OC(=O)c1c(N)n(Cc2ccco2)c2nc3ccccc3nc12 the results were m5-HT2A agonist 4, MOR-DOR ag -7, HTR5A inv ag 20, MOR-DOR inv ag 40*, HTR5A ag 1, MOR-DOR inv conf 96* and HTR5A inv ctr2 17.
`C[C@H]1CCC/C=C/[C@@H]2C[C@H](O)C[C@H]2[C@@H](O)/C=C/C(=O)O1` gave m5-HT2A agonist 5, MOR-DOR ag -10, HTR5A inv ag 5, MOR-DOR inv ag 42*, HTR5A ag -1, MOR-DOR inv conf -455 and HTR5A inv ctr2 -24.
Screening O=C(CN1CCCCC1)c1cccc(Br)c1 returned m5-HT2A agonist -3, MOR-DOR ag -13, HTR5A inv ag 3, MOR-DOR inv ag 68*, HTR5A ag -3, MOR-DOR inv conf -444 and HTR5A inv ctr2 -13.
`CC1OC(OC2C=C3CCC4C(CCC5(C)C(c6ccc(=O)oc6)CCC45O)C3(C)CC2)C(O)C(OC2OC(CO)C(O)C(O)C2O)C1O` (configuration not stated) gave m5-HT2A agonist 15*, MOR-DOR ag 92*, HTR5A inv ag -99, MOR-DOR inv ag -401, HTR5A ag 26*, MOR-DOR ag conf 2, HTR5A ag counter 0, MOR ag counter 6.9* and HTR2A ag conf 1.
Screening CC(=O)OC1CC2(O)C3CCC4CC(O)CCC4(C)C3CCC2(C)C1C1=CC(=O)OC1 (configuration not stated) returned m5-HT2A agonist 7, MOR-DOR ag 81*, HTR5A inv ag -108, MOR-DOR inv ag -356, HTR5A ag 28*, MOR-DOR ag conf 1 and HTR5A ag counter 62*.
`Cc1cc(OCC(=O)OC(C)(C)C)c2c3c(c(=O)oc2c1)CCC3` gave m5-HT2A agonist 2, MOR-DOR ag 5, HTR5A inv ag -22, MOR-DOR inv ag -27 and HTR5A ag 8.
`Cc1ccc(-n2c(=S)[nH]c3ccccc3c2=O)cc1C` gave m5-HT2A agonist -2.
CC1(C)CC(n2[nH]c(=O)c3c2NC(=O)CSC3c2ccccc2)CCO1 (configuration not stated) was read as m5-HT2A agonist 0, MOR-DOR ag -7, HTR5A inv ag 11, MOR-DOR inv ag 31*, HTR5A ag 2, MOR-DOR inv conf -2 and HTR5A inv ctr2 -16.
For CN(C)C1(CNC(=O)c2ccc(Cl)c(S(=O)(=O)NCc3ccco3)c2)CCCCC1 the results were m5-HT2A agonist -8, MOR-DOR ag 71*, HTR5A inv ag 17, MOR-DOR inv ag -395, HTR5A ag -2, MOR-DOR ag conf 80* and HTR5A ag counter 1.
Screening COc1ccc2c3c1OC1[C@H](O)CCC4[C@@H](C2)N(C)CC[C@]314 (some centres not stated) returned m5-HT2A agonist 3, MOR-DOR ag 46*, HTR5A inv ag -9, MOR-DOR inv ag -185, HTR5A ag 4, MOR-DOR ag conf 2 and HTR5A ag counter 4.
`CN1CC[C@]23c4c5ccc(O)c4OC2C(O)C=CC3[C@H]1C5` (some centres not stated) gave m5-HT2A agonist 4, HTR5A inv ag -15, HTR5A ag 7 and HTR5A ag counter -2.
For Fc1ccc(CNCCc2ccc3c(c2)OCO3)cc1 the results were m5-HT2A agonist 4, MOR-DOR ag -2, HTR5A inv ag 9, MOR-DOR inv ag 9 and HTR5A ag 3.
`COc1ccc(CCn2c(O)c(C=NCCN3CCCCC3)c(=O)[nH]c2=O)cc1OC` gave m5-HT2A agonist 0, MOR-DOR ag 79*, HTR5A inv ag -3, MOR-DOR inv ag -398, HTR5A ag 2, MOR-DOR ag conf 1 and HTR5A ag counter -1.
`N#Cc1c(/N=C/c2ccc(O)cc2O)sc2c1C1CCN2CC1` gave m5-HT2A agonist 1, MOR-DOR ag -10, HTR5A inv ag 7, MOR-DOR inv ag 51*, HTR5A ag -2, MOR-DOR inv conf -4 and HTR5A inv ctr2 10.
CC(=O)OC1CC(OC2C(O)CC(OC3C(O)CC(OC4CCC5(C)C(CCC6C5CCC5(C)C(C7=CC(=O)OC7)C(O)CC65O)C4)OC3C)OC2C)OC(C)C1OC1OC(CO)C(O)C(O)C1O (configuration not stated) was read as m5-HT2A agonist 5, MOR-DOR ag 72*, HTR5A inv ag -75, MOR-DOR inv ag -369, HTR5A ag 19*, MOR-DOR ag conf 38* and HTR5A ag counter 28*.
`CC(=O)OC1C=CC2[C@H]3Cc4ccc(O)c5c4[C@@]2(CCN3C)C1O5` (some centres not stated) gave m5-HT2A agonist -4, MOR-DOR ag 282*, HTR5A inv ag -13, MOR-DOR inv ag inactive, HTR5A ag 6, MOR-DOR ag conf -2 and HTR5A ag counter -1.

Source: PubChem BioAssay (The Scripps Research Institute Molecular Screening Center)
